Compound activity deposited in PubChem by SRMLSC.
Abs 340nm – compounds absorbing at 340 nm; compound absorbance at 340 nm, fold over control; fold change at 10 µM; 65,000 tested, under 10 active; AID 708;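 active = at 10 µM dose, initial 340 nm absorbance at least 2 fold that of control wells; inactive = change under 2 fold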;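 also: initial absorbance extrapolated from kinetic A340 decline of NADH oxidation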
Spn PMK inh – inhibitors of Streptococcus pneumoniae phosphomevalonate kinase | purified PMK, PK/LDH-coupled NADH absorbance 340 nm | inhibition, % at 10 µM | 65,000 compounds, 0.49% hits | AID 539;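 active = top-ranked compounds by inhibition in the single 10 µM screen, taking a fixed number of the strongest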;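 also: 0% = full reaction with DMSO carrier and 100% = background rate without enzyme reaction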
DPM-DC inhibit – inhibitors of Streptococcus pneumoniae diphosphomevalonate decarboxylase; 65,000 compounds, 0.49% hits; purified DPM-DC, PK/LDH coupled NADH fluorescence; calls only at 10 µM; AID 556;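 active = the 320 compounds with the highest percent inhibition in the single-dose primary screen, excluding strongly autofluorescent ones, cut at about 32% in these data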;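 also: kinetic rate of NADH fluorescence loss reporting ADP formed by the decarboxylase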
NADH coupling – inhibition of NAD/NADH coupling enzymes, library profiling; IC50, µM (series often up to 10 µM), inactives show at the highest dose inhibition; coupled PK/LDH NADH assays, four targets; 65,000 compounds, 0.02% hits;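 active = single-dose screening hits from any of four coupled enzyme assays that gave an IC50 when retested across doses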;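 also: the DPM-DC format reads NADH fluorescence rather than 340 nm absorbance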
Spn MK inh – inhibitors of Streptococcus pneumoniae mevalonate kinase; purified MK, PK/LDH-coupled NADH absorbance 340 nm; inhibition, % at 10 µM; AID 555; 65,000 compounds, 0.48% hits;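 active = ranked among the strongest by inhibition in the single 10 µM screen, a fixed top-ranked set picked for dose follow-up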
Autofluor 339 – intrinsic fluorescence of library compounds, ex339/em460 – biochemical, MLSMR library, data from DPM-DC assay, artefact control, profiling panel; compound autofluorescence, ex339/em460 nm, NADH buffer; stronger effect = higher value; 1 = no-compound wells, NADH background; fluorescence fold increase at 10 µM; 65,000 compounds, 5.5% hits; AID 709;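 active = at 10 µM, mean starting fluorescence two-fold or more over control wells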;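 also: signal is the first read of a kinetic run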
Active calls of the source: *; [ ] = remark or other dose. Rows were chosen to be rich in hits. Some 6.8% of all compounds tested hit in one or more screens of this group.

O=C(NCc1cccs1)c1cc2c(s1)-c1ccccc1OC2 was read as Abs 340nm 1, Spn PMK inh 1, NADH coupling 4%, Spn MK inh 5 and Autofluor 339 2.4*.
Screening O=c1oc2ccc(Br)cc2cc1-c1nc2ccccc2o1 returned Abs 340nm 1, Spn PMK inh 6, DPM-DC inhibit inactive, NADH coupling 10%, Spn MK inh 9 and Autofluor 339 2.3*.
`NC(N)=NC(=O)c1nc(Cl)c(N)nc1N` gave Abs 340nm 1, Spn PMK inh 11, DPM-DC inhibit inactive, NADH coupling 8%, Spn MK inh 11 and Autofluor 339 2*.
Screening CCCCOc1ccc(-c2nnc(-c3ccncc3)o2)cc1 returned Abs 340nm 1, Spn PMK inh 15, DPM-DC inhibit inactive, NADH coupling 14%, Spn MK inh 10 and Autofluor 339 3*.
`COc1cccc(CNCc2ccccn2)c1OC` gave Abs 340nm 1, Spn PMK inh 12, DPM-DC inhibit inactive, NADH coupling 22%, Spn MK inh 53* and Autofluor 339 1.1.
`CCOc1c(C(N)=O)c(-c2ccccc2)c2c(=O)[nH]c3ccccc3n12` gave Abs 340nm 1.1, Spn PMK inh 7, NADH coupling 4%, Spn MK inh 0 and Autofluor 339 3.8*.
O=C(Nc1cccc2nsnc12)c1ccc(F)cc1 was read as Abs 340nm 1, Spn PMK inh 14, DPM-DC inhibit inactive, NADH coupling 9%, Spn MK inh 8 and Autofluor 339 1.4.
Screening CCOC(=O)N1CCN(C(=O)c2cn(CC)c3cc(N4CCN(C)CC4)c(F)cc3c2=O)CC1 returned Abs 340nm 1, Spn PMK inh 18, DPM-DC inhibit active, NADH coupling 9%, Spn MK inh 5 and Autofluor 339 1.9.
`Cc1ccc2[nH]c(=O)c(-c3noc(-c4ccncc4)n3)cc2c1` gave Abs 340nm 1, Spn PMK inh 4, DPM-DC inhibit inactive, NADH coupling 3%, Spn MK inh 9 and Autofluor 339 1.2.
CN(C(=O)NC(=O)C1=C(N2CCOCC2)/C(=C/c2ccccc2)CC1)S(C)(=O)=O was read as Abs 340nm 1.1, Spn PMK inh 3, DPM-DC inhibit inactive, NADH coupling 9%, Spn MK inh 7 and Autofluor 339 2.9*.
`CCOC(=O)N1CCC(NC(=O)Cn2c3ccccc3c3cn[nH]c(=O)c32)CC1` gave Abs 340nm 1, Spn PMK inh 15, DPM-DC inhibit inactive, NADH coupling 5%, Spn MK inh 0 and Autofluor 339 1.2.
Screening CCN(CC)CCCN1C(=O)C(=O)/C(=C(/O)c2ccccc2)C1c1ccccn1 (stereo not given) returned Abs 340nm 1, Spn PMK inh 7, DPM-DC inhibit inactive, NADH coupling 2%, Spn MK inh 0 and Autofluor 339 1.
CCCCn1cnc2c(cnn2-c2ccc(F)cc2)c1=O was read as Abs 340nm 0.98, Spn PMK inh 13, DPM-DC inhibit inactive, NADH coupling 6%, Spn MK inh 5 and Autofluor 339 1.1.
CCOc1ccc(NC(=O)CN2C(=O)C3CCCN3C2=O)cc1 (stereo not given) was read as Abs 340nm 0.99, Spn PMK inh 3, DPM-DC inhibit inactive, NADH coupling 2%, Spn MK inh 6 and Autofluor 339 1.
O=C(NCC1CCCO1)c1cc(-c2ccco2)nc2ccccc12 (stereo not given) was read as Abs 340nm 1.2, Spn PMK inh 9, NADH coupling 9%, Spn MK inh 8 and Autofluor 339 5*.
Screening CCc1nc(-c2cc3ccc(C)cc3[nH]c2=O)no1 returned Abs 340nm 1.1, Spn PMK inh 13, NADH coupling 10%, Spn MK inh 7 and Autofluor 339 4.5*.
For CN1C(=O)N(C)C2(c3ccccc3)N(C)C(=O)NC12c1ccccc1 (stereo not given) the results were Abs 340nm 1, Spn PMK inh 15, DPM-DC inhibit inactive, NADH coupling 14%, Spn MK inh 11 and Autofluor 339 1.1.
`Cc1cc(C)c2c(n1)nn1c(NCCOCCO)cc(C)nc21` gave Abs 340nm 1, Spn PMK inh 7, NADH coupling 9%, Spn MK inh 10 and Autofluor 339 3.9*.
`CCCN1CCN(C(=O)CN2C(=O)CC(C)(C)S(=O)(=O)c3ccccc32)CC1` gave Abs 340nm 1, Spn PMK inh 9, DPM-DC inhibit inactive, NADH coupling 5%, Spn MK inh 6 and Autofluor 339 1.1.
Cc1ccc2[nH]c(=O)c(CN(CCCN3CCOCC3)C(=O)NC3CCCCC3)cc2c1 was read as Abs 340nm 1, Spn PMK inh 5, DPM-DC inhibit inactive, NADH coupling 3%, Spn MK inh 5 and Autofluor 339 1.6.
Screening CCOC(=O)c1cn(CC)c2cc(N3CCSCC3)c(F)cc2c1=O returned Abs 340nm 1.1, Spn PMK inh 12, DPM-DC inhibit inactive, NADH coupling 17%, Spn MK inh 9 and Autofluor 339 2.9*.
`COc1ccc2cc3cc(C(=O)NCCCN4CCOCC4)oc3nc2c1` gave Abs 340nm 1.1, Spn PMK inh 4, NADH coupling 2%, Spn MK inh 0 and Autofluor 339 5.1*.
Screening COC(=O)c1c(NC(=O)c2ccc(C)o2)sc2c1CCCCC2 returned Abs 340nm 1.1, Spn PMK inh 4, NADH coupling 9%, Spn MK inh 13 and Autofluor 339 3.7*.
Screening COc1ccc(S(=O)(=O)Nc2nnc(C)s2)cc1 returned Abs 340nm 1, Spn PMK inh 30*, DPM-DC inhibit inactive, NADH coupling 10%, Spn MK inh 1 and Autofluor 339 1.1.
For c1ccc(-c2oc3ncnc(NCCCn4ccnc4)c3c2-c2ccccc2)cc1 the results were Abs 340nm 1.1, Spn PMK inh 16, NADH coupling 8%, Spn MK inh 0 and Autofluor 339 3.7*.
`Cc1ccc2nc(CCc3nc4ccc(C)cc4o3)oc2c1` gave Abs 340nm 0.99, Spn PMK inh 11, DPM-DC inhibit inactive, NADH coupling 6% and Autofluor 339 1.1.
Screening CC1CCN(Cc2nc3c(c(=O)n(C)c(=O)n3C)n2CCN2CCOCC2)CC1 returned Abs 340nm 1, Spn PMK inh 2, DPM-DC inhibit inactive, NADH coupling 3%, Spn MK inh 7 and Autofluor 339 1.
`CCN1C(=O)c2cccc3c(S(=O)(=O)NCc4ccco4)ccc1c23` gave Abs 340nm 1.1, Spn PMK inh 3, DPM-DC inhibit inactive, NADH coupling 7%, Spn MK inh 8 and Autofluor 339 2.3*.
